According to the supplement of paper PMC10849652:
About 7,900 targets were measured; listed, in parts, are those with a hit and a random draw of the rest. About 0.6% of all pairs of compound and target were hits.

Columns and labels:
Test in all cases: log2 fold change, soluble protein after heating vs DMSO (PISA); higher = thermal stabilisation; K562 cells, 10 uM, 30 min; active = over 0.2 and 3.5 SD of the protein, either way, in both replicates (recomputed)
[1] = compound: CC1=C(C=C(C=C1)NC(=O)C2=CC(=CC=C2)C(C)(C)C#N)NC3=CC4=C(C=C3)N=CN(C4=O)C
How it was run: (§1)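 For each measurement, 10 μM compound was applied for 30 min to K562 cells at 2×10^6 cells/mL. Aliquots were heated for 3 min across 48°C-58°C, pooled, and extracted in PBS with 0.5% NP-40 at 4°C; the supernatant after 21,000xg for 90 min was soluble protein. This was quantified by TMTpro 16plex LC-MS/MS with channel sums equalised, and thermal stability was reported relative to control samples from duplicates, on a log2 fold-change scale.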

[2] = compound: CC1=C(C=C(C=C1)NC(=O)C2=CC(=CC=C2)N(C)C)NC(=O)C3=CC=C(C=C3)O
How it was run: as §1

[3] = compound: CC1=CC=C(C=C1)SC2=C3C=C(SC3=CN=C2)C(=O)N
How it was run: as §1

Nexturastat A = compound: CCCCN(Cc1ccc(C(=O)NO)cc1)C(=O)Nc1ccccc1 [Nexturastat A]
How it was run: as §1

vemurafenib = compound: CCCS(=O)(=O)Nc1ccc(F)c(C(=O)c2c[nH]c3ncc(-c4ccc(Cl)cc4)cc23)c1F [vemurafenib]
How it was run: as §1

[4] = compound: CCCS(=O)(=O)Nc1ccc(F)c(C(=O)c2c[nH]c3ncc(Cl)cc23)c1F
How it was run: as §1

[5] = compound: CCCc1cc(C)[nH]c(=O)c1CNC(=O)c1cc(-c2ccnc(N3CCN(C)CC3)c2)cc2c1cnn2C(C)C
How it was run: as §1

givinostat = compound: CCN(CC)Cc1ccc2cc(COC(=O)Nc3ccc(C(=O)NO)cc3)ccc2c1 [givinostat]
How it was run: as §1

barasertib = compound: CCN(CCCOc1ccc2c(Nc3cc(CC(=O)Nc4cccc(F)c4)[nH]n3)ncnc2c1)CCOP(=O)(O)O [barasertib]
How it was run: as §1

[6] = compound: CC1=NC(=CC=C1)C2=C(N=C(N2)C(C)(C)C)C3=CC4=NC=CN=C4C=C3
How it was run: as §1

Measured: log2 fold change

SLC35F6 (UniProt Q8N357)
inactive: [1] -0.041 | [2] -0.166 | [3] 0.001 | Nexturastat A -0.065 | vemurafenib -0.168 | [4] -0.055 | [5] -0.066 | givinostat 0.129 | barasertib 0.045

SUCLG1 (UniProt P53597)
Chain of UniProt P53597 (P53597 whole entry, looked up): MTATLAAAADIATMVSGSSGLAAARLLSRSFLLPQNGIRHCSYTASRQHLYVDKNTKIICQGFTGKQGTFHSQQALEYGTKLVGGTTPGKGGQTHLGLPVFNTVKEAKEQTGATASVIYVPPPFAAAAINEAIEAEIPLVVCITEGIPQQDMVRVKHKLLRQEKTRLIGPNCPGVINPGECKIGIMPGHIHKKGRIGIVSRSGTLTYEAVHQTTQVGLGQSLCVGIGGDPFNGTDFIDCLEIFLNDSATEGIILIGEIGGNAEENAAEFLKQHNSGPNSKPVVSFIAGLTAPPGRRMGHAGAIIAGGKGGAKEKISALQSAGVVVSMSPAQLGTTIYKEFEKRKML
inactive: [1] -0.02 | [2] -0.008 | [3] -0.001 | [6] 0.025 | Nexturastat A -0.032 | vemurafenib 0.009 | [4] 0 | [5] -0.006 | givinostat -0.102 | barasertib 0.019

TENT5C (UniProt Q5VWP2)
inactive: [1] -0.011 | [2] 0.037 | [3] -0.019 | [6] 0.088 | vemurafenib 0.097 | [4] 0.005 | [5] -0.137 | givinostat 0.014 | barasertib 0.01

TM7SF3 (UniProt Q9NS93)
Chain of UniProt Q9NS93 (Q9NS93 whole entry, looked up): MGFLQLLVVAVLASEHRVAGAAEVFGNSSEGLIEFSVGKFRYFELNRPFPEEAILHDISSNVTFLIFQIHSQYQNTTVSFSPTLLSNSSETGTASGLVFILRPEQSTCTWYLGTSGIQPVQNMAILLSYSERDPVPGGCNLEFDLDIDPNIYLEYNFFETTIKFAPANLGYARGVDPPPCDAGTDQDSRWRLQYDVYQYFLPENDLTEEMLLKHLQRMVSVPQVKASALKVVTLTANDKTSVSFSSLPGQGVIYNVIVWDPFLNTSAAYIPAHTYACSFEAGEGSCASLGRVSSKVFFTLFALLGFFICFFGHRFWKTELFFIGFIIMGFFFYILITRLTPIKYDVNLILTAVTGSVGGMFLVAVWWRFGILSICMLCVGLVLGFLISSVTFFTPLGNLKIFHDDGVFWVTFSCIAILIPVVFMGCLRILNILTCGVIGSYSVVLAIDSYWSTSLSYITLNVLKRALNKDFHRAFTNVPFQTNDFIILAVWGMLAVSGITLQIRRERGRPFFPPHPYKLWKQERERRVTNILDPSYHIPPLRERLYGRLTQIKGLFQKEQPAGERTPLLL
inactive: [1] -0.033 | [2] -0.054 | [3] 0.005 | [6] 0.017 | [4] -0.019 | [5] -0.027 | givinostat 0.06 | barasertib 0.045

TFR2 (UniProt Q9UP52)
inactive: [1] 0.012 | [2] -0.018 | [3] -0.012 | [6] -0.036 | Nexturastat A -0.031 | vemurafenib -0.018 | [4] -0.003 | [5] -0.029 | givinostat -0.083 | barasertib 0.01

TANGO6 (UniProt Q9C0B7)
inactive: [1] 0.069 | [2] -0.006 | [3] 0.039 | [6] 0.031 | Nexturastat A -0.051 | [4] 0.068 | [5] -0.052 | givinostat 0.131 | barasertib 0.048

SNX15 (UniProt Q9NRS6)
inactive: [1] -0.25 | [2] -0.009 | [3] -0.015 | [6] -0.089 | vemurafenib -0.122 | [4] -0.021 | [5] 0.061 | barasertib 0.012

TGFBR1 isoform 2 (UniProt P36897)
inactive: [1] -0.112 | [2] 0.023 | [3] -0.058 | Nexturastat A 0.038 | vemurafenib 0.044 | [4] 0.028 | [5] -0.062 | givinostat 0.07 | barasertib -0.028

SLC27A2 (UniProt O14975)
Chain of UniProt O14975 (O14975 whole entry, looked up): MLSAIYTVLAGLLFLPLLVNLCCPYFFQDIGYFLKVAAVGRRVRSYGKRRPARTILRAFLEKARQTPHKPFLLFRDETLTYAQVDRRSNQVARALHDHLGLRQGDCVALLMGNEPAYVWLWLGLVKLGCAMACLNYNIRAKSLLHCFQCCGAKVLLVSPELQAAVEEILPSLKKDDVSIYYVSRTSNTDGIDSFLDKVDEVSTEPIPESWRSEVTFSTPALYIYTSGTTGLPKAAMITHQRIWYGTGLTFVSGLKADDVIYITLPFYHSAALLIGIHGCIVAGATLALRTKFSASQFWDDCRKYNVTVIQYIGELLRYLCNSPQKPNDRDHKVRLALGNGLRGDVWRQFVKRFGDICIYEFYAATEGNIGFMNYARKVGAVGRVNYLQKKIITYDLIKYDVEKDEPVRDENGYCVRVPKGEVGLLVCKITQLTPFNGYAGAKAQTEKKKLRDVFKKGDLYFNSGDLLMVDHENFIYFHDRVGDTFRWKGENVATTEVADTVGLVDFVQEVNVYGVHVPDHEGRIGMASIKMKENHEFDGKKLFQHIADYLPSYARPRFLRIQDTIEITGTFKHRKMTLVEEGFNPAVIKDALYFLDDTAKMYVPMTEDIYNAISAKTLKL
inactive: [1] 0.099 | [2] -0.042 | [3] -0.032 | [6] -0.032 | Nexturastat A -0.013 | vemurafenib 0.029 | [4] 0.073 | [5] 0.008 | givinostat -0.004 | barasertib 0

SUPT5H isoform 2 (UniProt O00267)
inactive: vemurafenib 0.232

SPIN4 (UniProt Q56A73)
inactive: [6] -0.601 | givinostat -0.245

TCOF1 isoform 3 (UniProt Q13428)
inactive: [1] -0.051 | [2] 0.262 | Nexturastat A -0.429 | givinostat 0.047

TATDN2 (UniProt Q93075)
inactive: [1] -0.256 | [3] 0.048 | [6] -0.07 | Nexturastat A 0.092 | vemurafenib 0.168 | [4] 0.019 | givinostat -0.004 | barasertib 0.126

TEX30 (UniProt Q5JUR7)
inactive: [2] -0.182 | [3] 0.047 | [6] -0.062 | Nexturastat A 0.009 | vemurafenib 0.138 | [4] 0.037 | [5] -0.119 | givinostat -0.146 | barasertib 0.019

SLC8B1 (UniProt Q6J4K2)
inactive: [2] 0.038 | [3] -0.28 | [6] -0.022 | vemurafenib -0.075 | [4] -0.021 | givinostat 0.069 | barasertib -0.167

STK17B (UniProt O94768)
inactive: [6] 0.031 | givinostat 0.16 | barasertib 0.29

SMPD4 isoform 2 (UniProt Q9NXE4)
inactive: [3] 0.162 | [6] -0.023 | vemurafenib -0.301 | [4] 0.099 | [5] -0.035 | barasertib 0.034

SLC39A1 (UniProt Q9NY26)
inactive: givinostat -0.157

TM7SF2 (UniProt O76062)
inactive: [1] 0.051 | [2] 0.015 | [3] -0.045 | vemurafenib 0.252 | [4] 0.123 | givinostat 0.18

SMDT1 (UniProt Q9H4I9)
inactive: [1] 0.137 | [6] 0.033 | Nexturastat A -0.015 | vemurafenib 0.037 | [5] -0.127 | barasertib -0.021

SLC44A2 isoform 2 (UniProt Q8IWA5)
Chain of UniProt Q8IWA5 (Q8IWA5 whole entry, looked up): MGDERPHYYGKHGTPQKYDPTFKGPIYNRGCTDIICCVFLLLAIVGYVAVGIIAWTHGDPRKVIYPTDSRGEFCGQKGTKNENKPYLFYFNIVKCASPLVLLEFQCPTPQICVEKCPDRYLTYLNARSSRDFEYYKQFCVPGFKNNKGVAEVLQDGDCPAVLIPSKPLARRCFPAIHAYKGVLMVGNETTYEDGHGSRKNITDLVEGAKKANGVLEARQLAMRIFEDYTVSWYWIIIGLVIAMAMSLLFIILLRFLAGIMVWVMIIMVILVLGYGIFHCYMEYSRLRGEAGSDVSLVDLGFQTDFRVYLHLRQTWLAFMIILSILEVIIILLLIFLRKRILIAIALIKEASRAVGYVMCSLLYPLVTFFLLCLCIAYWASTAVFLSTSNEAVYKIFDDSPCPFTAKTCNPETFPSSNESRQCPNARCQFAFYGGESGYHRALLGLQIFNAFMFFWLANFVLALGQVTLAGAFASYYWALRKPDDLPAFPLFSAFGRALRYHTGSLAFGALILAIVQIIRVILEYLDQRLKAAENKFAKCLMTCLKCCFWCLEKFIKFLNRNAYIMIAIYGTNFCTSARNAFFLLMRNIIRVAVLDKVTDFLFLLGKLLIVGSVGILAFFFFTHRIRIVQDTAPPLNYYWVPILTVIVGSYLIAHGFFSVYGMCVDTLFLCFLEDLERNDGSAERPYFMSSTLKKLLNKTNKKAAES
inactive: [1] 0.084 | [2] -0.033 | [6] -0.024 | Nexturastat A 0.05 | vemurafenib 0.038 | [5] -0.029 | givinostat -0.027 | barasertib -0.012

SYNE1 (UniProt Q8NF91)
inactive: [1] -0.126 | [2] -0.051 | [6] -0.17 | vemurafenib -0.045 | [5] -0.044 | givinostat 0.199 | barasertib 0.047
active: Nexturastat A 0.612

TAOK2 (UniProt Q9UL54)
Chain of UniProt Q9UL54 (Q9UL54 whole entry, looked up): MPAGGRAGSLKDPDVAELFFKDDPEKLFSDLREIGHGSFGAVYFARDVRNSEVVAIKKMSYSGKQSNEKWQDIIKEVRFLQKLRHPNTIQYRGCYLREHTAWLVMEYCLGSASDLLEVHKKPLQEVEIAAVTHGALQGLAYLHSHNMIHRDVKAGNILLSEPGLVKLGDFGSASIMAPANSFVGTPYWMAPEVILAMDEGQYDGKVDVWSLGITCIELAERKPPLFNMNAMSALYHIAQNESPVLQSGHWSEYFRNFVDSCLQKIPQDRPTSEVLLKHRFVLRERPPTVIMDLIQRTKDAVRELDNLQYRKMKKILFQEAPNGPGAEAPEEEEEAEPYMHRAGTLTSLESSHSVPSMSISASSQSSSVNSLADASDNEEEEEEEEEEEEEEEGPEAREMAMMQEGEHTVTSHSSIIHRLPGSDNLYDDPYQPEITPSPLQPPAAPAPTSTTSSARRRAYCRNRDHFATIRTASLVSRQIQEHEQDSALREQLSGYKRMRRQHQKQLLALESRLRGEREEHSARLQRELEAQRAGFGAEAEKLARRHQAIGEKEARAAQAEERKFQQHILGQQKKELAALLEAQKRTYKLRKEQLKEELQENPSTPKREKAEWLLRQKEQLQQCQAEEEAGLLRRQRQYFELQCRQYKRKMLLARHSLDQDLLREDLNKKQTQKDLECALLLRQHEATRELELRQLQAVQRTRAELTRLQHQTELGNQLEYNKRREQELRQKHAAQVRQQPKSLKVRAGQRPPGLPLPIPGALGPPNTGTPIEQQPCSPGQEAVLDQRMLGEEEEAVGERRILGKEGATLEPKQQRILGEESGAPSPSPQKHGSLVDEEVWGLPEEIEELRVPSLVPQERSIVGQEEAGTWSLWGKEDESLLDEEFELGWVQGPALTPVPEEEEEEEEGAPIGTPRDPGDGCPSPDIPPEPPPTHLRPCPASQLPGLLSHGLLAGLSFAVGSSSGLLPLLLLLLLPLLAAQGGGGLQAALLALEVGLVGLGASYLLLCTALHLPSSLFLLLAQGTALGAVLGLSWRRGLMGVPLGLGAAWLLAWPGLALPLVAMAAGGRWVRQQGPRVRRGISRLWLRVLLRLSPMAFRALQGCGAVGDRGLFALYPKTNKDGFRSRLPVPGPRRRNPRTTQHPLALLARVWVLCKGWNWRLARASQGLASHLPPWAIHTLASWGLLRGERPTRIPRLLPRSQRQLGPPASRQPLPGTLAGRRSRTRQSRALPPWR
active: Nexturastat A 0.487
inactive: [2] 0.024 | [3] 0.062 | [6] 0.08 | [4] 0.051 | [5] 0.007 | givinostat -0.363

SSB (UniProt E7ERC4)
inactive: vemurafenib 0.264 | [5] 0.283

THAP9 (UniProt Q9H5L6)
inactive: [2] 0.017 | [6] -0.065 | [5] -0.463 | barasertib 0.121

TC2N (UniProt Q8N9U0)
inactive: [2] 0.077 | vemurafenib 0.063 | [5] -0.098

SLC46A1 (UniProt Q96NT5)
inactive: vemurafenib 0.056 | givinostat 0.011

SSBP4 (UniProt U3KPY3)
inactive: vemurafenib -0.095 | [5] -0.028

TBC1D2 (UniProt Q9BYX2)
inactive: [5] 0.11
active: Nexturastat A 0.618

SPAG9 isoform 4 (UniProt O60271)
inactive: [1] 0.184 | [2] -0.025 | [6] -0.038 | vemurafenib 0.174 | [5] 0.028 | givinostat 0.021 | barasertib 0.176

TBP (UniProt P20226)
inactive: [2] -0.04 | [3] -0.056 | [6] -0.071 | Nexturastat A 0.163 | vemurafenib 0.02 | [4] -0.026 | [5] -0.154 | barasertib -0.067

TCOF1 isoform 6 (UniProt Q13428)
inactive: [1] 0.148 | [2] -0.078 | [6] -0.105 | vemurafenib 0.146 | [5] 0.545 | givinostat -0.024 | barasertib 0.008

SNRK (UniProt Q9NRH2)
inactive: [1] -0.029 | [3] 0.066 | [6] 0.225 | [4] 0.07

SPIRE1 (UniProt Q08AE8)
inactive: [2] 0.013 | [6] -0.025 | Nexturastat A 0.31 | vemurafenib -0.011 | [5] -0.062 | givinostat 0.185 | barasertib -0.014

SMARCB1 (UniProt Q12824)
Chain of UniProt Q12824 (Q12824 whole entry, looked up): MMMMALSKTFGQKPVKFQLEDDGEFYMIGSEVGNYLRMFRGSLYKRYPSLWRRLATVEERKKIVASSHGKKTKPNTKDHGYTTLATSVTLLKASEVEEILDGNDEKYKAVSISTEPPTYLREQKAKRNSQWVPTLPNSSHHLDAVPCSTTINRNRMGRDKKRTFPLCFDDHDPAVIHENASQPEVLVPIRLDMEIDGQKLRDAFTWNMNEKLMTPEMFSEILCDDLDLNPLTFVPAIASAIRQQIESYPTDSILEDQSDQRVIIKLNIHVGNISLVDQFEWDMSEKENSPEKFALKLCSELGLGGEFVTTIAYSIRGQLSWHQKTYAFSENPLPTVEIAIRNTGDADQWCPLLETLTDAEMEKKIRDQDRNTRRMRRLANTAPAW
inactive: [1] 0.188 | [6] 0.101 | vemurafenib 0.065

SREBF1 isoform 4 (UniProt P36956)
inactive: [6] 0.035 | Nexturastat A 0.063 | givinostat 0.051 | barasertib -0.071
active: [5] -0.932

SLC35B4 (UniProt Q969S0)
inactive: [1] 0.018 | [6] -0.064 | Nexturastat A -0.061 | vemurafenib 0.062 | [5] -0.002 | givinostat 0.077 | barasertib -0.01

TAF6L (UniProt Q9Y6J9)
Chain of UniProt Q9Y6J9 (Q9Y6J9 whole entry, looked up): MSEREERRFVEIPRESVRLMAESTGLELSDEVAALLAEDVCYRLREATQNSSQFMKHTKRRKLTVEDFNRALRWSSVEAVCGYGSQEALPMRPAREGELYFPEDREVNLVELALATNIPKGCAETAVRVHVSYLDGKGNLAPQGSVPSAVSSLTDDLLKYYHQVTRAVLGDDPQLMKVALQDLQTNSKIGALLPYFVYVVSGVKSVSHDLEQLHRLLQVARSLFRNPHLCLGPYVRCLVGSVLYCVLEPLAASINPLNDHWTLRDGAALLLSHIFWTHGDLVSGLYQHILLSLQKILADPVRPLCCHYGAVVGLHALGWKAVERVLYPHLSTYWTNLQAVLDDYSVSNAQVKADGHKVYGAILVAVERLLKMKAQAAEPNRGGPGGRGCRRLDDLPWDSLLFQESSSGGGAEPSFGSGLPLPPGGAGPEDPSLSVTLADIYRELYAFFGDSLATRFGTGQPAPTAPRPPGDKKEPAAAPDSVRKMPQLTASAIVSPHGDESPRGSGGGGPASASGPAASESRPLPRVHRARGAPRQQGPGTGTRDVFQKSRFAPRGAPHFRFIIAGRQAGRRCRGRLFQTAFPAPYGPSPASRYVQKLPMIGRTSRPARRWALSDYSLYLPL
inactive: [1] -0.042 | [2] 0.114 | [3] -0.055 | [4] -0.059 | [5] 0.091 | givinostat 0.075

STK38L (UniProt Q9Y2H1)
Chain of UniProt Q9Y2H1 (Q9Y2H1 whole entry, looked up): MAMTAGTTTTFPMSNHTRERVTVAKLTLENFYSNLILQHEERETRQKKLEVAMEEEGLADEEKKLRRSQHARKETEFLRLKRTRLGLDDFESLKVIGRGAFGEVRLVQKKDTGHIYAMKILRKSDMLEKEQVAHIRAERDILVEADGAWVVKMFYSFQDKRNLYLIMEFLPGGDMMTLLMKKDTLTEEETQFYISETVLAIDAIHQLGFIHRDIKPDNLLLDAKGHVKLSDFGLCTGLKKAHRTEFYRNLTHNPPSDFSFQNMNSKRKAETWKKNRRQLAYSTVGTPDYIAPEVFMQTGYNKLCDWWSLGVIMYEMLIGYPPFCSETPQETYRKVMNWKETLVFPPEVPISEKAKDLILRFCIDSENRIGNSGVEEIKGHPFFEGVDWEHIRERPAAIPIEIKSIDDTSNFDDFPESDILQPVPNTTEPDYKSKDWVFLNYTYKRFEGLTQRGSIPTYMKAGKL
inactive: [1] -0.044 | [2] 0.165 | [6] 0.056 | Nexturastat A -0.074 | vemurafenib -0.038 | [5] 0.079 | givinostat -0.016 | barasertib 0.064

STK11IP (UniProt Q8N1F8)
inactive: [1] 0.095 | [3] 0.038 | [6] -0.071 | Nexturastat A 0.118 | vemurafenib -0.159 | [4] 0.061 | [5] 0.063 | givinostat -0.017 | barasertib 0.008

SLC9A6 isoform 3 (UniProt Q92581)
inactive: [3] -0.152 | [4] -0.152 | givinostat -0.021 | barasertib 0.109

SP2 (UniProt Q02086)
inactive: [1] -0.032 | [6] -0.122

SNX2 isoform 2 (UniProt O60749)
inactive: [1] 0 | [3] -0.003 | [6] -0.039 | Nexturastat A 0.484 | vemurafenib -0.026 | [4] -0.144 | barasertib -0.054

SRSF6 (UniProt Q13247)
inactive: [1] -0.012 | [3] -0.16 | [6] 0.126 | Nexturastat A 0.248 | vemurafenib -0.024 | [4] -0.058 | [5] 0.104 | givinostat 0.019 | barasertib -0.059

SYK (UniProt P43405)
inactive: [2] 0.015 | [3] -0.025 | [6] -0.386 | vemurafenib -0.097 | [4] -0.058 | givinostat 0.307 | barasertib -0.094
active: Nexturastat A 0.901

SLC35B1 isoform 2 (UniProt P78383)
inactive: [1] 0.165 | [2] -0.109 | [6] 0.054 | Nexturastat A 0.072 | vemurafenib 0.267 | [5] -0.221 | givinostat 0.069 | barasertib -0.055

TDP1 (UniProt Q9NUW8)
inactive: givinostat 0.112
